“And” between values parts separate entries of the source, which are not always exact repeats. Equal entries are not always repeated. Inconclusive results are not listed. The source made the active and inactive calls. Unless noted, no stated cut-off is given here; in the data, active means inhibition above about 80%; inactive means the rest.

Assay [1] can be described thus: viability loss in pontine glioma line – cell-based, SU-DIPG-XXV, MIPE5.0, CellTiter-Glo, qHTS, dose response (AID 1347065; cut-off not given, nearly all actives have AC50 up to about 26 µM;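 further: cells exposed to compound for 48 hours before ATP readout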). The following applies: CellTiter-Glo ATP luminescence. On the technique in general: Cellular ATP, detected with luciferase, serves as a proxy for viable cell number.
A short description of assay [2]: modifiers of HSF1 nuclear foci, imaging, Selleck Cancer Library (AID 1347162; in the data active means plate-normalised HSF1 focus index below about 0.46). The following applies: human cells, at 10 µM; SSMD: measured here: HSF1 foci SSMD mean; cell count: measured here: cell number; plate-normalised HSF1 focus index: stronger effect = lower value.
Assay [3] is described as follows: protection against mutant huntingtin cytotoxicity, PC12 cells, LDH release (AID 1610). The following applies: PC12 mutant huntingtin toxicity, final LDH at 4 uM, stronger effect = lower value. A general note: LDH leaks from cells whose membrane has failed.
Assay [4] is described as follows: growth inhibition of DIPG glioma cells, dose response, cell-based, SU-DIPG-XIII, MIPE5.0, CellTiter-Glo, qHTS (AID 1347064; cut-off not given, nearly all actives have AC50 up to about 23 µM). The following applies: SU-DIPG-XIII viability, CellTiter-Glo ATP luminescence.
Assay [5] can be described thus: LFS_MB_1R medulloblastoma cell growth inhibition, synergistic combos for chromothripsis tumors, cisplatin or BGB combos (AID 1671452).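 Further: cells exposed for 96 hours before readout.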 The following applies: LFS_MB_1R medulloblastoma cells, stronger effect = higher value.
Assay [6] can be described thus: CRL2098 osteosarcoma cell growth inhibition, synergistic combos for chromothripsis tumors, BGB or cisplatin IC20 combos (AID 1671454).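 Further: cells exposed for 96 h before readout; 0% = vehicle DMSO and 100% = killing by high DMSO.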 The following applies: CRL2098 osteosarcoma cells, drug combinations, stronger effect = higher value.
The nature of assay [7]: HD-MB03 medulloblastoma cell growth inhibition, synergistic combos for chromothripsis tumors, BGB or cisplatin IC20 combos (AID 1671455; in the data active means inhibition above about 83%;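 further: 0% = vehicle DMSO and 100% = high DMSO as cytotoxic control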). The following applies: HD-MB03 medulloblastoma cells, stronger effect = higher value.
Assay [8] can be described thus: UWB1.289 ovarian carcinoma cell growth inhibition, synergistic combos for chromothripsis tumors, BGB or cisplatin combos (AID 1671456).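 Further: cells exposed to compound for four days; 0% = vehicle DMSO and 100% = killing by high DMSO.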 The following applies: UWB1.289 ovarian carcinoma cells, stronger effect = higher value.
A short description of assay [9]: LFS_MB_2R medulloblastoma cell growth inhibition, synergistic combos for chromothripsis tumors, cisplatin combos (AID 1671457).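 Further: cells exposed to compound for four days before readout.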 The following applies: LFS_MB_2R medulloblastoma cells, stronger effect = higher value.
Assay [10] can be described thus: MDA-MB-436 breast carcinoma cell growth inhibition, synergistic combos for chromothripsis tumors, BGB or cisplatin combos (AID 1671458; call rule not given here;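 further: cells exposed for 96 hours; 0% = vehicle DMSO and 100% = killing by high DMSO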). The following applies: MDA-MB-436 breast carcinoma growth inhibition, drug combinations, stronger effect = higher value.
Assay [11] is described as follows: UWB1.289_BRCA1 ovarian cancer growth, cell-based, BGB or cisplatin combinations (AID 1671459). The following applies: UWB1.289 BRCA1 ovarian carcinoma, drug combinations, stronger effect = higher value.
Assay [12] is described as follows: human astrocyte viability loss, single and combined drugs, cytotoxicity control for chromothriptic childhood tumor combination screen, cell-based, BGB or cisplatin IC20 combos (AID 1671460).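 Further: cells exposed to compounds for 96 hours before viability readout; 0% = vehicle and 100% = killing control.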 The following applies: Human astrocytes, drug combinations, stronger effect = higher value.
Assay [13] in a line: growth inhibition of BT084 medulloblastoma cells, cell-based, ICGC_MB145, cisplatin and BGB IC40 combos (AID 1671461).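 Further: cells exposed to drugs for 96 hours; 0% = vehicle DMSO and 100% = high DMSO full killing control.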 The following applies: drug combinations, stronger effect = higher value.
A short description of assay [14]: growth inhibition of RCMB18 medulloblastoma cells, cell-based, cisplatin and BGB IC40 combos (AID 1671462).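 Further: cells exposed to compound for four days.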 The following applies: stronger effect = higher value.
A short description of assay [15]: growth inhibition of CRL1545 osteosarcoma cells, cell-based, cisplatin and BGB IC20 combos (AID 1671464).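 Further: cells exposed to compound for 96 hours before readout; 0% = vehicle DMSO and 100% = high DMSO killing control.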 The following applies: stronger effect = higher value.
Setting [16] is: measured here: combination with BGB IC40, at 0.05 µM.
Setting [17] is: measured here: combination with cisplatin, at 0.5 µM.
Setting [18] is: measured here: combination with cisplatin, at 5 µM.
Setting [19] is: measured here: combination with BGB at IC20, at 0.5 µM.
[20] abbreviates: measured here: combination with cisplatin at IC20, at 0.5 µM.
[21] abbreviates: measured here: combo with BGB at IC20, at 0.5 µM.
[22] abbreviates: measured here: combo with cisplatin at IC20, at 0.5 µM.
Setting [23] is: measured here: inhibition with BGB combination, at 0.05 µM.
[24] abbreviates: measured here: inhibition with cisplatin combination, at 0.05 µM.
[25] abbreviates: measured here: BGB combination, at 0.5 µM.
Where [26] appears, read: measured here: BGB combination, at 5 µM.
The mark [27] stands for this setting: measured here: cisplatin combination, at 0.5 µM.
[28] abbreviates: measured here: cisplatin combination, at 5 µM.
Setting [29] is: BGB combination, concentration series, at 5 µM.
[30] abbreviates: cisplatin combination, concentration series, at 5 µM.
Where [31] appears, read: measured here: combo with BGB IC20, at 0.5 µM.
Where [32] appears, read: measured here: combo with cisplatin IC20, at 0.5 µM.
The mark [33] stands for this setting: cisplatin combination, at 0.5 µM.
The mark [34] stands for this setting: measured here: BGB IC40 combination 0.05 uM, at 0.05 µM.
[35] abbreviates: measured here: BGB IC40 combination, at 0.05 µM.
[36] abbreviates: measured here: with BGB IC20 combination, at 0.5 µM.
Setting [37] is: measured here: with cisplatin IC20 combination, at 0.5 µM.

For the compound `O=C(O)c1nn(Cc2ccc(Cl)cc2Cl)c2ccccc12`, the compound was classed as inactive in assay [1]. In addition, in [2], the SSMD stood at 0.502, the cell count stood at 6570 and the plate-normalised HSF1 focus index is 1.03 (inactive).
Compound `CN(C)[C@@H]1C(=O)C(C(N)=O)=C(O)[C@@]2(O)C(=O)C3=C(O)c4c(O)cccc4[C@@](C)(O)[C@H]3[C@H](O)[C@@H]12` yielded a normalised LDH release in assay [3] of 0.818. The compound was called inactive in [4].
A word on the inhibition: it is the relative decrease from the control value, in per cent. For `O=P1(N(CCCl)CCCl)NCCCO1` (centres undefined), the result in assay [4] was inactive. Besides, in [2], the SSMD is 1.32. This compound also displayed a cell count in [2] of 7410. The plate-normalised HSF1 focus index in assay [2] was 1.05 (inactive). Further, the inhibition was -27.2% (inactive) and -18.7% (inactive) in assay [5] (at 0.5 µM); -28.1% and -17.9% in assay [5] (setting [16]); -62% and -22.2% in assay [5] (setting [17]); -58.8% and -8.04% in assay [5] (setting [18]); -64.7% (inactive) and -26.3% (inactive) in assay [6] (at 0.5 µM); -52.1% and -36.9% in [6] (setting [19]). Further, the inhibition was -105% and -14.6% in [6] (setting [20]); -15.6% (inactive) and -8.72% (inactive) in [7] (at 0.5 µM); -13.1% and -5.67% in assay [7] (setting [21]); -23.9% and -12.6% in assay [7] (setting [22]); -11% (inactive) and -0.72% (inactive) in assay [8] (at 0.5 µM); 0.467% and -11.6% in assay [8] (setting [23]). Moreover, the inhibition in assay [8] (setting [24]) was -17.5% and -3.57%; in [9] (at 0.5 µM), -8.87% (inactive) and -10.9% (inactive); in [9] (setting [17]), -12.2% and -3.73%; in assay [9] (setting [18]), -12% and -15.2%; in assay [10] (at 0.5 µM) it was -6.84% (inactive) and -18.8% (inactive); in [10] (setting [25]) it was -4.29% and -16.7%. The inhibition in [10] (setting [26]) was -11.8% and -7.83%; in assay [10] (setting [27]), -1.92% and -34.6%; in assay [10] (setting [28]), -42.1% and -18.1%; in assay [11] (setting [29]), -8.88% and 6.63%; in assay [11] (at 0.5 µM) it was -10.4% (inactive) and -3.19% (inactive); in [11] (setting [30]), -43.5% and 10.9%. Moreover, the inhibition was 1.59% (inactive) and 8.63% (inactive) in [12] (at 0.5 µM); 0.13% and 3.09% in assay [12] (setting [31]); 6.54% and 14.4% in [12] (setting [32]); -9.95% (inactive) and -11.7% (inactive) in assay [13] (at 0.5 µM); -36.8% and -12% in assay [13] (setting [33]); -1.57% and -57.3% in assay [13] (cisplatin combination, at 5 µM). For the same compound, the inhibition was -19.2% and 1.38% in assay [13] (setting [34]); -9.56% and -21.4% in assay [13] (single agent, at 5 µM); -4.96% (inactive) and -6.79% (inactive) in assay [14] (at 0.5 µM); -39% and 8.55% in assay [14] (cisplatin combo, at 5 µM); -12.6% and 10% in assay [14] (setting [35]); -20.8% and 7.02% in assay [14] (setting [17]). The inhibition in assay [14] (single agent, at 5 µM) is -6.86% and -4.77%; in assay [15] (at 0.5 µM), -20.8% (inactive) and -21.4% (inactive); in assay [15] (setting [36]) it was -33.7% and 3.63%; in assay [15] (setting [37]), -16.2% and -34%; in assay [15] (single agent, at 0.05 µM), -25% and -2.49%; in assay [15] (single agent, at 5 µM), 10.9% and -41%.
On to `O=C(O)CCCc1ccc(N(CCCl)CCCl)cc1`, for which the inhibition in [5] (at 0.5 µM) was 1.38% (inactive); in assay [5] (setting [16]), -18.1%; in assay [5] (setting [17]), 34.7%; in [5] (setting [18]), 17.9%; in [6] (at 0.5 µM) it was -43.4% (inactive); in [6] (setting [19]) it was -73.2%. The inhibition in [6] (setting [20]) was -65.8%; in assay [7] (at 0.5 µM), -3.23% (inactive); in assay [7] (setting [21]), -9.02%; in assay [7] (setting [22]), 0.904%; in assay [8] (at 0.5 µM), -7.41% (inactive); in assay [8] (setting [23]) it was -22.1%. Further, the inhibition in assay [8] (setting [24]) is -7.19%; in assay [9] (at 0.5 µM), -24.2% (inactive); in assay [9] (setting [17]), -24.7%; in [9] (setting [18]), -25.9%; in [10] (at 0.5 µM), -23.5% (inactive); in assay [10] (setting [25]), -17.2%. In addition, the inhibition in assay [10] (setting [26]) was -7.5%; in [10] (setting [27]), -37.9%; in assay [10] (setting [28]), -2.83%; in [11] (setting [29]), -9.82%; in [11] (at 0.5 µM), -20.2% (inactive); in assay [11] (setting [30]) it was 4.66%. In addition, the inhibition in assay [12] (at 0.5 µM) was -13.8% (inactive); in assay [12] (setting [31]) it was -14.7%; in assay [12] (setting [32]), -9.75%; in assay [13] (at 0.5 µM), -18.3% (inactive); in [13] (setting [33]) it was -2.56%; in assay [13] (cisplatin combination, at 5 µM), -9.03%. The inhibition in assay [13] (setting [34]) was 37.2%; in assay [13] (single agent, at 5 µM), -26.4%; in assay [14] (at 0.5 µM), -21.5% (inactive); in [14] (cisplatin combo, at 5 µM), -8.27%; in [14] (setting [35]) it was -18.3%; in assay [14] (setting [17]), -40%. Moreover, the inhibition in [14] (single agent, at 5 µM) is -21%; in [15] (at 0.5 µM), -17.8% (inactive); in assay [15] (setting [36]), -15.9%; in [15] (setting [37]) it was -18.8%; in assay [15] (single agent, at 0.05 µM), 15.9%; in assay [15] (single agent, at 5 µM), 10.1%.

The record behind these values is PubChem BioAssay.
